# Assay outcomes as filed in PubChem.
# Most compounds without a hit are left out; they make up all but 3.4% or so of the library.
# MITF primary: inhibitors of human MITF; AID 1259374; inhibition, % at 2.6 µM; 650,000 compounds, 0.91% hits; AlphaScreen MITF homodimerization, bead proximity signal; in the data active = inhibition above about 50%;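 also: 0% = vehicle wells with protein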
# TEAD-YAP inh: TEAD-YAP interaction inhibition; inhibition, % at 9.12 µM; AID 1259422; HEK-TIYL cells, TEAD-Gal4/YAP UAS-luciferase luminescence; 640,000 compounds, 1.4% hits; in the data active = inhibition above about 32%;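 also: 0% = median of test compound wells and 100% = reference inhibitor wells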
# GPR151 activ: human GPR151 activation | PathHunter beta-arrestin GPR151 cells, luminescence | activation, % at 11.2 µM | 650,000 compounds, 1% hits | AID 1508602; in the data active = activation above about 4.9%;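 also: 0% = median of compound wells and 100% = cells with positive control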
# FBW7 act: human FBW7 E3 ligase activation, primary screen; Q969H0; AlphaScreen FBW7–phospho-cyclin E peptide binding, activator screen; normalized activity (activation), % at 26.1 µM; 650,000 compounds, 0.13% hits; AID 1259310; in the data active = normalized activity above about 1.9%;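 also: purified mutant Fbw7 with reduced substrate affinity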
# Target sequence (Q969H0 whole entry, looked up): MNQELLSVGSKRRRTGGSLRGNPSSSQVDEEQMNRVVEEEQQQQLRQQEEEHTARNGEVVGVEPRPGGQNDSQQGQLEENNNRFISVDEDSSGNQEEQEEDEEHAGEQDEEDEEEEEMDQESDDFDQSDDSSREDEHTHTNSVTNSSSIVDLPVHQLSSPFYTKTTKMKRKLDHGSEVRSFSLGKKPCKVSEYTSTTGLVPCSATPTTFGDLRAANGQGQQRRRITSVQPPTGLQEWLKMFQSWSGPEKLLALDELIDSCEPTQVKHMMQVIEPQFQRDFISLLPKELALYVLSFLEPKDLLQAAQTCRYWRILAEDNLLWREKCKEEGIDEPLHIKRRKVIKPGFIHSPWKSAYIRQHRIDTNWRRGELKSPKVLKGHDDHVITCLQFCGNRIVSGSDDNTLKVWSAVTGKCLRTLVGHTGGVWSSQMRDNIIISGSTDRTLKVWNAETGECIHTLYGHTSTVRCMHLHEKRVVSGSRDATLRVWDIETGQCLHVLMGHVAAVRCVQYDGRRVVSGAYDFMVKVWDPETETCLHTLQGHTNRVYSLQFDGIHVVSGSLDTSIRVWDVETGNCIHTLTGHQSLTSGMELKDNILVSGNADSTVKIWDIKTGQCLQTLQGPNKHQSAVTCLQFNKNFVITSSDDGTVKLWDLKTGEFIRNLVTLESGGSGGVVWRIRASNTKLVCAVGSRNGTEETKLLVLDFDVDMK
# GPR151 conf act: human GPR151 activation, confirmation screen; shares compounds with GPR151 activ; 6,700 tested, under 10 active; AID 1508609; activation, % at 11.2 µM; GPR151 PathHunter beta-arrestin cells, luminescence, 90 min; % of EA-reagent control over plate median;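 active = mean percent activation across replicates above the confirmation screen cutoff of 4.91%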
# GPR119 counter: GPR119 activation, counter-screen for GPR151 activators | shares compounds with GPR151 activ | GPR119 PathHunter beta-arrestin cells, luminescence, 90 min; 0 = compound-well median, 100 = enzyme-acceptor control | activation, % at 11.2 µM | 6,700 compounds, 0.3% hits;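 active = mean percent activation in the counterscreen above 29.09%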;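 also: counterscreen on off-target GPR119 to flag nonselective hits from the GPR151 activator screen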
# * = called active by the depositor; · = no result given.
SMILES,MITF primary,TEAD-YAP inh,GPR151 activ,FBW7 act,GPR151 conf act,GPR119 counter
CC1CN(C(=O)CCC(=O)N2CCN(c3ccccn3)CC2)c2ccccc2O1 (centres undefined),-7,-2,6.1*,0,0,0
Cc1ccc2onc(CNC(=O)N3CCCC(C)C3)c2c1 (centres undefined),-10,-19,6.9*,0,1,0
Cc1ccc(-n2ncc3c(=O)n(Cc4cccnc4)cnc32)cc1,15,-14,6.6*,0,0,0
COc1ccc(CN2CCc3nnc(CNC(=O)Cc4cccc(F)c4)n3CC2)c(O)c1,-3,2,1,0,·,·
NC(=O)c1ccc2nc(NCCCN3CCCC3=O)sc2c1,2,16,-1,0,·,·
CC(C)c1nc(CNCc2c(C(=O)N3CCCN(C)CC3)nc3sccn23)cs1,10,-1,6.9*,0,0,1
O=C(Cc1cccs1)Nc1nnc(SCc2ccccc2)s1,-3,-5,5.1*,0,2,0
COC(=O)c1cc(-c2ccccc2)sc1NC(=O)CN1C(=O)c2ccccc2C1=O,6,5,15*,0,0,2
COc1cccc(CNC(=O)CN(C)c2nnc(N3CCCC3=O)s2)c1OC,0,-2,5.3*,0,-1,-5
Cc1cccc(-n2cc(-c3ccccc3)c3c(NC(C)C)ncnc32)c1,7,-21,5.0*,0,-1,-1
CCOC(=O)c1cccc(NC(=O)COc2ccc(C(C)C)c(C)c2)c1,10,-11,5.0*,1,0,4
Cc1cc(C(=O)Nc2cccc(-c3nc4ccccc4o3)c2)n(C)n1,14,20,2,0,·,·
COC1CCN(c2nc3nonc3nc2NCc2cccs2)CC1,6,-27,8.8*,0,1,2
COc1ccc(C2C(C(C)=O)=C(C)N=c3s/c(=C/c4ccccc4)c(=O)n32)cc1 (centres undefined),8,4,8.8*,0,-1,-5
Cc1[nH]c(=O)[nH]c(=O)c1S(=O)(=O)NCc1n[nH]c(=O)c2ccccc12,13,17,0,0,·,·
CCC(C)(C(=O)NC1CCCCC1)N(Cc1cccs1)C(=O)C1CCC(=O)N1 (centres undefined),4,6,0,0,·,·
CCOC(=O)CNc1c(-c2ccc(OC)c(O)c2)nc2ccc(C)cn12,10,-34,5.5*,0,0,1
C=CCOc1ccc(/C=C2/C(=O)NC(=O)N(c3ccc(OCC)cc3)C2=O)cc1OCC,10,12,7.6*,0,1,6
CSc1ccccc1C(=O)C1CCCN(C(=O)Cn2cnnn2)C1 (centres undefined),6,-14,-1,0,·,·
O=C(CSc1nc2ccsc2c(=O)n1Cc1ccccc1Cl)Nc1ccccc1C(F)(F)F,-1,-8,0,0,·,·
O=C(OCc1cccnc1)c1ccccc1Nc1ccnc2c(Cl)cccc12,5,-4,0,0,·,·
C/C(=C/c1ccccc1)C(=O)Nc1ccc(S(N)(=O)=O)cc1,-3,-44,5.0*,0,0,-8
COc1ccc(-c2nnc3sc(NC(=O)C(C)C)nn23)cc1OC,-3,8,14*,0,2,-6
C=CCOc1ccc(C(=O)N2CCN(c3ccc(OC)cc3)CC2)cc1,8,-8,6.1*,1,0,5
CC(C)n1c(N2CCC(N3CCOCC3)CC2)nc2c(NC3CC3)ncnc21,3,-1,4,0,·,·
SMILES,MITF primary,TEAD-YAP inh,GPR151 activ,FBW7 act,GPR151 conf act,GPR119 counter
N#Cc1cc2cc3c(cc2nc1SCC(=O)Nc1ccc(F)cc1)OCCO3,-8,7,6.2*,0,0,-10
CCOc1ccc(NC(=O)Nc2nnc(CSCc3ccccc3)s2)cc1,5,12,7.0*,0,1,12
COc1cccc(OC)c1[C@@H]1C[C@H]2CN(Cc3cccc(Cl)c3)C(=O)[C@]23CCCN13,0,10,0,0,·,·
CCOC(=O)C1=C(C)N=c2s/c(=C\c3ccc(O)cc3)c(=O)n2C1c1ccc(OC)c(OC)c1 (centres undefined),11,-10,2,0,·,·
O=C(c1ccc(C(F)(F)F)cc1)C1CCCN(C(=O)C[n+]2cc(=O)o[nH]2)C1 (centres undefined),4,2,0,0,·,·
COCCNC(=O)c1c(C)nc2c(C)cccn12,6,-3,0,0,·,·
COc1ccc(-c2noc(CN(C)Cc3ccnc4ccccc34)n2)cc1,-2,28,0,0,·,·
c1ccc(N2CCN(c3nc4ccccc4n4nnnc34)CC2)nc1,-4,-16,-2,0,·,·
O=C1OC(c2ccc(Cl)c([N+](=O)[O-])c2)=N/C1=C/c1cccc(Cl)c1,1,-2,-1,0,·,·
COc1ccc(Cn2c(CCC(=O)NCc3ccc(C)cc3)nc3ncccc3c2=O)cc1,6,4,-2,0,·,·
CCOC(=O)C1=C(C)OC(N)=C(C#N)C1c1ccc(OC)cc1 (centres undefined),21,-5,-2,1,·,·
O=C(Nc1cccc(Oc2ccc(C(=O)O)c(C(=O)O)c2)c1)c1ccc(-c2ccccc2)cc1,2,18,6.9*,0,0,3
O=C(CN1CCCc2ccccc21)Nc1ccc(Br)cc1,4,-3,12*,0,0,5
Fc1ccccc1-c1cccc2ccc(N3CCN(c4ncnc5nc[nH]c45)CC3)nc12,-6,-7,6.3*,0,0,12
COCCCNC(=O)c1ccccc1NC(=O)c1ccccc1,4,20,0,0,·,·
CCCn1cc(SCC(=O)Nc2ccc(OCC)cc2)c2ccccc21,-11,20,0,0,·,·
Cc1ccc(CN2CCNC(=O)C2CC(=O)NCc2cc(C(F)(F)F)ccc2F)cc1 (centres undefined),0,-3,6.5*,0,0,5
CCOC(=O)c1ccc(NC(=O)COc2ccc(CC)cc2)cc1,4,3,4.9*,0,0,-1
CCNS(=O)(=O)c1ccc(CCC(=O)NC2CC2)cc1,11,-12,6.7*,0,0,10
CC(c1ccco1)N(C)Cc1ccc(C(=O)NC23CC4CC(CC(C4)C2)C3)c(=O)[nH]1 (centres undefined),-1,-4,11*,0,0,4
O=C1c2ccncc2C(=O)N1c1ccc(F)cc1,-8,-9,5.9*,0,0,-9
COc1ccc(N2C(=O)NC3CC2(C)Oc2c(OC)cccc23)c(OC)c1 (centres undefined),7,12,6.7*,0,2,11
CCc1ccc(CN2CCC(C(=O)NCc3ccco3)CC2)cc1,48,9,-1,1,·,·
